High-throughput results from PubChem.
In the library only some 5% were active in any assay of this set; here they are far more common.
AHR act – AHR activators, primary screen, cell-based, luminescence, luciferase reporter, human; AHR-responsive luciferase reporter cells; activation, % at 5 µM; hit rate 2.5% among 320,000; in the data active = activation above about 47%;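 note: 0% = vehicle wells and 100% = reference agonist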
SENP7 inh – SENP7 protease inhibitors, primary screen, biochemical, luminescence, uHTS | inhibition, % at 5 µM | recombinant SENP7, Z-RLRGG-aminoluciferin luminescence, 40 min | hit rate 1.5% among 330,000 | Sentrin-specific protease 7 (Homo sapiens), Q9BQF6;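 active = inhibition above about 50% at the single test dose, limit read from the data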;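 note: plate controls were DMSO with enzyme for no effect and no enzyme buffer wells for full effect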
SENP6 inh – SENP6 protease inhibitors, primary screen, biochemical, luminescence, uHTS | Sentrin-specific protease 6 (Homo sapiens), Q9GZR1 | Recombinant SENP6 catalytic domain, aminoluciferin luminescence | inhibition, % at 10 µM | hit rate 1.8% among 330,000 | AID 2599, 2010;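 active = inhibition above about 50% at the single tested dose, limit read from the data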;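 note: plate controls were DMSO wells with enzyme for no effect and DMSO wells lacking enzyme for full effect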
SENP8 block-1 – human SENP8 protease inhibitors, primary screen, biochemical, fluorescence, Nedd8 protein substrate, uHTS | hit rate 0.64% among 360,000 | inhibition, % at 20 µM | recombinant SENP8 | Sentrin-specific protease 8 (Homo sapiens), Q96LD8; in the data active = inhibition mostly above about 40%, no sharp cut-off; inactive = mostly below about 27%
SENP8 block-2 – SENP8 protease inhibitors, primary screen, biochemical, luminescence; Sentrin-specific protease 8 (Homo sapiens), Q96LD8; purified SENP8, Z-RLRGG-aminoluciferin cleavage; inhibition, % at 10 µM; hit rate 1.2% among 330,000; in the data active = inhibition above about 50%
EBI2 antag – EBI2 receptor antagonists, beta-arrestin recruitment, primary screen, cell-based, luminescence, 7a,25-OHC stimulation, uHTS; AID 651636, 2012; inhibition, % at 5 µM; hit rate 0.81% among 360,000; G-protein coupled receptor 183 (Homo sapiens), P32249; 7a,25-OHC stimulated; in the data active = inhibition above about 38%;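 note: enzyme fragment complementation signal reports receptor beta-arrestin coupling in cells; 0% = agonist plus DMSO wells and 100% = wells without agonist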
SENP8 inh conf – human SENP8 protease inhibitors, confirmation, biochemical, Nedd8 protein substrate, single concentration; AID 624319, 2012; inhibition, % at 25 µM; purified SENP8, Nedd8-AMC/pro-Nedd8 cleavage fluorescence, 30 min; hit rate 15% among 1,400; shares compounds with SENP8 block-1; in the data active = inhibition mostly above about 39%, no sharp cut-off; inactive = mostly below about 34%
Starred values were filed as active, the others as inactive; / = no result shown.

SMILES | AHR act | SENP7 inh | SENP6 inh | SENP8 block-1 | SENP8 block-2 | EBI2 antag | SENP8 inh conf
CC(C)CCSc1cc(NCCO)c([N+](=O)[O-])c2nonc12 | 4 | -6 | 34 | 49* | -4 | 14 | 27
COc1ccc(-n2[nH]c(C)cc2=O)cc1 | 9 | -3 | -6 | 68* | -5 | -8 | 40
NS(=O)(=O)c1ccc(N/N=C/c2ccc3c(c2)OCO3)c([N+](=O)[O-])c1 | 114* | -14 | -17 | 44* | -23 | 7 | 10
Cc1nnc(Nc2ccc(F)cc2)c2ccccc12 | 42 | 0 | 15 | -56 | 7 | 2 | /
COc1ccc(C(=O)N/N=C/c2ccc3cccc(O)c3n2)cc1 | 3 | 5 | -13 | -55 | 2 | 1 | /
CN(C)C=Nc1c(Br)cc(Br)c2nonc12 | -5 | 12 | 39 | 58* | 23 | 0 | 45*
NC(=S)N/N=C\c1c2ccccc2cc2ccccc12 | 7 | / | / | -281 | / | 19 | /
O=C(OCC(=O)N1CCCC1)c1cccs1 | 0 | 4 | -2 | 48* | -3 | -4 | 19
COc1ccc(C2C(C(C)=O)=C(O)C(=O)N2C)c(OC)c1 (stereo unspecified) | -4 | 10 | -5 | 42* | -3 | 9 | 26
COc1ccc(C(=O)CSc2nnc(C(CO)NC(=O)c3ccc(OC)cc3)n2C)cc1 (stereo unspecified) | 0 | 7 | -5 | 73* | 1 | 9 | 13
CCn1nc(NC(=O)CC(C)C)c2cc3ccc(C)cc3nc21 | 41 | -10 | -17 | -334 | -12 | -4 | /
Cc1csc2c(N3CCN(C(=O)c4ccc(C(C)(C)C)cc4)CC3)ncnc12 | 1 | 1 | -30 | 40* | -15 | 7 | 20
COC(=O)C1=C(C)N(C2CCCCC2)C(=O)C1 | -6 | 4 | 1 | 42* | 4 | 3 | 6
Cc1cc(Br)c(Oc2cc(NN3CCCCC3)c([N+](=O)[O-])cc2[N+](=O)[O-])c(Br)c1 | / | / | / | 22 | / | 18 | /
O=C1/C(=C/N(C(=O)c2ccco2)c2ccc(Cl)cc2)Sc2ccccc21 | 17 | / | / | -152 | / | 5 | /
CCCc1nc(NCCCOCC)c2nnn(Cc3ccccc3)c2n1 | 8 | 3 | -2 | 15 | 4 | -12 | /
CCCCCCN1C=CC(=C/C=C(\C#N)C(=O)OCC)C=C1 | 17 | 3 | 3 | 36* | -3 | 6 | 32
Cc1cc(Nc2ccccc2)nc(N2CCOCC2)n1 | 25 | 4 | -9 | 2 | 3 | 2 | /
CCN(CC)c1ccc(C=Nc2ccc(N(C)C)cc2)c(O)c1 | 28 | 6 | 17 | 52* | -13 | 13 | 32
N#Cc1c(NC(=O)c2ccccc2Cl)n(Cc2ccccc2)c2nc3ccccc3nc12 | 6 | / | / | -298 | / | 10 | /
O=C(NCc1ccccc1)c1ccc(Cl)cc1 | 1 | 9 | 2 | / | 0 | / | /
COc1cc(O)c(NC(C)=O)c2nonc12 | 1 | 19 | 17 | 60* | 7 | -2 | 33
CCc1ccccc1NC(=O)CN1CCN(C(=O)CN2C(=O)NC3(CCCC3)C2=O)CC1 | 1 | -6 | -19 | 5 | -12 | -8 | /
CSc1cc(C)n(-c2ccc(Cl)cc2)c(=S)c1C(C)=O | 9 | 1 | 10 | 42* | 4 | -7 | 15
Cc1cc(NS(=O)(=O)c2ccc(NC(=O)C(CC(C)C)N3C(=O)c4ccccc4C3=O)cc2)nc(C)n1 (stereo unspecified) | 5 | 11 | -1 | 42* | 7 | -3 | -3
SMILES | AHR act | SENP7 inh | SENP6 inh | SENP8 block-1 | SENP8 block-2 | EBI2 antag | SENP8 inh conf
O=C1CCCC2=C1Sc1ccc(Cl)cc1N2 | 44 | -3 | -15 | 28 | -5 | -10 | /
COc1ccc(CCN2CC34C=CC(O3)C(C(=O)NCc3ccccc3Cl)C4C2=O)cc1OC (stereo unspecified) | 2 | 5 | 4 | 47* | 2 | 6 | 16
COc1cc(C2=CN(Cc3ccccc3)CCC2=O)cc(OC)c1OC | 6 | 2 | 4 | 5 | 6 | 5 | /
CN(N=Cc1ccccc1)C(=S)Nc1ccccc1 | / | / | / | 43* | / | -14 | 19
NC(=O)c1ccccc1N/C=C/C(=O)c1ccc(Cl)cc1Cl | / | / | / | -476 | / | 10 | /
Cc1ccc(S(=O)(=O)NC(=O)NC2=NC(C)(C)N(c3ccc(Cl)c(Cl)c3)C(N)=N2)cc1 | / | / | / | 7 | / | -4 | /
Cc1ccoc1C(=O)NCCCNC(=O)c1occc1C | 26 | -1 | -4 | 62* | 1 | 18 | 82*
O=C(COC(=O)c1ccc(O)cc1O)N=c1sccn1Cc1ccccc1Cl | 5 | -7 | -10 | 15 | -20 | 13 | /
COc1ccc(C(=O)NC(=S)NCc2cccnc2)cc1OC | 39 | -2 | -5 | 10 | -11 | 5 | /
COc1ccc2occ(C(=O)c3ccccc3)c2c1 | -4 | 19 | -18 | 4 | 27 | 12 | /
N#Cc1ccc(C(=O)N2CCC3CC2c2cc(-c4ccccc4)ccc23)cc1 (stereo unspecified) | / | / | / | 8 | / | 0 | /
O=C(NCc1ccc2c(c1)OCO2)C1CC(c2cccc(Br)c2)=NO1 (stereo unspecified) | -4 | -4 | -21 | 40* | -8 | -5 | 11
Cc1cccc(CN2CCC(n3nccc3NC(=O)CCCc3ccccc3)CC2)n1 | 0 | 2 | 6 | 13 | 2 | 2 | /
CCOC(=O)Nc1nc(-c2ccc(Cl)cc2Cl)cs1 | 9 | 0 | -17 | 11 | -15 | 5 | /
COc1ccc(S(=O)(=O)N2CCOCC2)cc1NC(=O)COC(=O)C1=COCCO1 | 2 | -6 | -12 | 41* | -4 | 7 | 11
